Out of some 330,000 compounds screened, about 40 (0.01%) were called active. The sample as a whole holds a higher share of actives than the screen did. Unmarked numbers belong to inactive results. Calls come from the whole dose curve; as a rule, active = well fitted inhibition curve with a large enough effect; inconclusive = small, poorly fitted or top-dose-only effect, or effect the other way; inactive = flat fitted curve, though single readings scatter.
Molecular target: Ubiquitin carboxyl-terminal hydrolase 2 (Homo sapiens) (UniProt O75604)
Sequence (O75604 whole entry, looked up): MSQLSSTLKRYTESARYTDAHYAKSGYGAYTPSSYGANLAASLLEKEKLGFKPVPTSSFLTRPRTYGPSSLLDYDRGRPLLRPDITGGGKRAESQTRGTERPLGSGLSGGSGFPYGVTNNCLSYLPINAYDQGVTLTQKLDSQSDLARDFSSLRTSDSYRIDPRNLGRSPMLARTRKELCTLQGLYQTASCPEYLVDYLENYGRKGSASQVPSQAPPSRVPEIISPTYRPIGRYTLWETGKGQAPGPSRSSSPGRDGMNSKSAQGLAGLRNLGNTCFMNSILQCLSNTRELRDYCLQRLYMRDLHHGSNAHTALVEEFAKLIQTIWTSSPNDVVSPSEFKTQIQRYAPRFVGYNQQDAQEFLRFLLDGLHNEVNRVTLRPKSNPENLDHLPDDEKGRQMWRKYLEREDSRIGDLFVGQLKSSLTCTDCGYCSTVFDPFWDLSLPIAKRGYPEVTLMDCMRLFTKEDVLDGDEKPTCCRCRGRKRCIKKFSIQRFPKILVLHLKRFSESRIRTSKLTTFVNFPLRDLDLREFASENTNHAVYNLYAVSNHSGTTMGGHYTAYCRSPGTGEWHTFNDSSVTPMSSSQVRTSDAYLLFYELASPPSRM
Experiment: qHTS Assay for Inhibitors of Ubiquitin-specific Protease USP2a Using CHOP2 as the Reporter
Conditions: USP2 core, Ub-CHOP2 coupled fluorogenic reporter, 485/531; series mostly up to 38.3 µM; activity change, negative = inhibition: at the top concentration
Description: NIH Molecular Libraries Screening Centers Network [MLSCN] NIH Chemical Genomics Center [NCGC] MLSCN Grant: XO1-MH079852-01 PI Name: Nicholson, Ben. Progenra Inc, Malvern, PA NCGC Assay Overview: Homeostasis of cellular proteins is maintained through a combination of synthesis and degradation. The pathway that accounts for the majority of protein degradation is the ubiquitin-proteasomal pathway. Ubiquitin (Ub) is highly conserved in all cells and the generation of a multi-Ub chain typically targets proteins for degradation by the proteasome. However, ubiquitination is highly reversible and dynamic. Deubiquitination, the reverse process, is catalyzed through the action of enzymes referred to as isopeptidases or deubiquitinating enzymes (DUBs). This group of enzymes is collectively responsible for maintaining adequate pools of free ubiquitin and regulating the ubiquitination status of cellular proteins. The class of DUBs referred to as the ubiquitin-specific proteases (USP) family functions endoproteolytically to cleave Ub chains from a wide range of protein substrates. USP2a deubiquitinates fatty acid synthase (FASN) which has recently been identified as an emerging oncology target. To identify inhibitors of USP2a a cell-free assay was employed. […] The reporter enzyme chosen is an enterokinase called CHOP2, which is activated when the Ub is cleaved by USP2. The free and now activated reporter can subsequently act on its reporter substrate. Thus, this coupled assay gives a fluorescent read-out at excitation/emission wavelengths of 485/531. The assay was developed by Progenra, Inc. and has been licensed for sale by LifeSensors, Inc. as Ub-CHOP2-Reporter-Kit (#PR1101).
NCGC Assay Protocol Summary: The assay buffer, prepared fresh at the day of the assay, contains 20mM Tris-HCl pH 8.0, 2mM CaCl2, 2mM beta-Mercaptoethanol, 0.05% CHAPS. 3ul of 20nM (10nM final) USP2 core, which is stored on ice, is dispensed into a medium-binding black solid Kalypsys 1,536 well plate using the Kalypsys dispenser. The assay plate is then pinned with 23nL compound with the Kalypsys pintool in columns 5-48. The controls are pinned as follows: column 1 two-fold dilutions of 2M NEM in duplicate; column 2 2M NEM (final concentration 38.2mM); column 3&4 DMSO. The assay plate is incubated at RT for 30min. Subsequently, 1.5uL of 100nM (25nM final) Ub-CHOP2 and 1.5uL of 100nM (25nM final) Reporter Substrate (both stored on ice and protected from light) were dispensed into the plate using the Kalypsys dispenser. Plates were read after 60min RT incubation on a ViewLux (Perkin Elmer) plate reader using the following wavelengths Ex 485nm /Em 531nm. Data were normalized to the to AC100 inhibition (NEM). Concentration-response curves were fitted to the normalized data and the concentration-response curves were then classified based on curve quality (r2), response magnitude and degree of measured activity. The time zero reading was used to flag fluorescence artifacts. Keywords: ubiquitination, deubiquitination, proteases, profluorescent, MLSMR, MLPCN, NIH Roadmap, qHTS, NCGC
Potency is the fitted concentration of half-maximal effect.

Compound | Potency | activity change, negative = inhibition [%]
O=C(OCC1O[C@@H](OC(=O)c2cc(O)c(O)c(O)c2)[C@@H](OC(=O)c2cc(O)c(O)c(O)c2)[C@@H](OC(=O)c2cc(O)c(O)c(O)c2)[C@@H]1OC(=O)c1cc(O)c(O)c(O)c1)c1cc(O)c(O)c(O)c1 (stereo not given in full) | 6.31 µM (active) | –
CC(C)(C)[C@]1(O)C[C@@H]2OC(=O)C[C@@]23C(=O)O[C@@H]2OC(=O)[C@H](O)[C@]213 | – | -0.667
Cc1ccnc(-n2c(C)cc(/C=C3\C(=O)NC(=S)N(C)C3=O)c2C)c1 | – | 4.37
NC(=O)Cn1cc(C(=O)c2ccccc2F)c2ccccc21 | – | -1.61
CC12CN3CC(C)(CN(C1)C3c1cccs1)C2 (stereo not given) | – | 4.94
